The panel holds about 79,000 compounds, 15% with a hit somewhere; the sample as a whole holds those more often. Calls of active or inactive are those of the source. No stated cut-off is given here; in the data, active means growth inhibition above about 70%; inactive means the rest.
Key:
[1] = NCI Yeast Anticancer Drug Screen. Data for the rad52 strain (AID 147);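 further: 0% = growth of vehicle-treated control cultures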; settings: S. cerevisiae rad52 mutant growth inhibition, active compounds read high
In short: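 Here a repair-compromised yeast strain receives each compound; its growth is then quantified and normalised to vehicle-only controls.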

[2] = NCI Yeast Anticancer Drug Screen. Data for the wt1 strain (AID 149);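 further: 0% = growth of vehicle-treated wt1 cultures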; settings: S. cerevisiae wt1 strain (SPY 50644) growth inhibition, active compounds read high
In short: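 Readout: yeast growth inhibition, normalised to vehicle controls, in the wt1 strain exposed to test compounds.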

[3] = NCI Yeast Anticancer Drug Screen. Data for the rad50EPP+ strain (AID 151);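 further: 0% = growth of vehicle-treated control cultures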; settings: S. cerevisiae rad50 mutant strain, active compounds read high
In short: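 Read-out is yeast growth inhibition relative to vehicle; cells used were the rad50EPP+ strain.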

[4] = NCI Yeast Anticancer Drug Screen. Data for the mgt1 strain (AID 153); settings: S. cerevisiae mgt1 mutant growth inhibition, active compounds read high
In short: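 Measured: inhibition of mgt1 yeast growth by compound, normalized to vehicle-treated cultures.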

[5] = NCI Yeast Anticancer Drug Screen. Data for the rad50 strain (AID 155);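 further: 0% = growth of vehicle-only cultures of the same strain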; settings: S. cerevisiae rad50 strain growth inhibition, active compounds read high
In short: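 Compounds were tested on a yeast strain with an engineered DNA damage repair alteration; the reported value is growth inhibition normalised to vehicle treatment.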

[6] = NCI Yeast Anticancer Drug Screen. Data for the mec2-1 strain (AID 157); settings: S. cerevisiae mec2-1 strain, active compounds read high
In short: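 Using mec2-1 yeast: add compound, measure growth, express inhibition versus vehicle-treated cultures.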

[7] = NCI Yeast Anticancer Drug Screen. Data for the rad14 strain (AID 159);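 further: 0% = growth of vehicle-treated control cultures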; settings: S. cerevisiae rad14 strain growth inhibition, active compounds read high
In short: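 Compound-treated yeast with a defined DNA-repair lesion; growth inhibition normalised to vehicle-treated cultures.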

[8] = NCI Yeast Anticancer Drug Screen. Data for the sgs1 mgt1 strain (AID 161);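 further: 0% = growth of cultures given vehicle only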; settings: S. cerevisiae sgs1 mgt1 strain, active compounds read high
In short: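 This yeast growth screen uses a strain with defined DNA-repair lesions; compound-treated growth is compared with vehicle-treated growth.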

[9] = NCI Yeast Anticancer Drug Screen. Data for the CLN2oe strain (AID 163);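 further: 0% = growth of vehicle-only control cultures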; settings: S. cerevisiae CLN2oe strain, active compounds read high
In short: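 Whole-cell yeast growth assay. A strain engineered for altered cell-cycle control received compound, and inhibition relative to vehicle-treated cultures was recorded.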

[10] = NCI Yeast Anticancer Drug Screen. Data for the cln2 rad14 strain (AID 165);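 further: 0% = growth equal to vehicle treated cultures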; settings: S. cerevisiae cln2 rad14 strain, active compounds read high
In short: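 Yeast strain cln2 rad14, bearing defects in cell cycle control and DNA repair, serves as the test system; values reflect growth inhibition compared with vehicle.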

[11] = NCI Yeast Anticancer Drug Screen. Data for the bub3 strain (AID 167); settings: S. cerevisiae bub3 mutant strain, active compounds read high
In short: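 Growth of a checkpoint-deficient yeast mutant is measured after compound exposure. Values represent inhibition relative to vehicle.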

[12] = NCI Yeast Anticancer Drug Screen. Data for the mlh1 strain (AID 171);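 further: 0% = growth of vehicle-treated control cultures of the same strain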; settings: S. cerevisiae mlh1 strain growth inhibition, active compounds read high
In short: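 A yeast strain with a defined genetic lesion serves as the test organism. Cultures receive compound or vehicle, and growth is measured.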

[13] = NCI Yeast Anticancer Drug Screen. Data for the sgs1 strain (AID 173);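 further: 0% = growth of vehicle-only control cultures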; settings: S. cerevisiae sgs1 mutant, active compounds read high
In short: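 A genetically defined yeast mutant is incubated with the test compound, and its growth is compared to that of the same strain given vehicle.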

[14] = NCI Yeast Anticancer Drug Screen. Data for the mlh1 rad18 strain (AID 175); settings: S. cerevisiae mlh1 rad18 strain growth inhibition, active compounds read high
In short: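 Steps: expose repair-defective yeast to compound; measure growth; express inhibition against vehicle-treated controls.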

[15] = NCI Yeast Anticancer Drug Screen. Data for the rad18 strain (AID 177); settings: S. cerevisiae rad18 mutant growth inhibition, active compounds read high
In short: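 Measured value is growth inhibition of a yeast strain bearing a DNA repair alteration, referenced to vehicle-treated cells.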

[16] = NCI Yeast Anticancer Drug Screen. Data for the wt2 strain (AID 169);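 further: 0% = growth of vehicle-treated yeast cultures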; settings: S. cerevisiae wt2 strain growth inhibition, active compounds read high
In short: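 Treated yeast vs. vehicle-treated yeast: growth inhibition determined.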

[17] = at 5.0 µM (retest, dose inferred, filed as 0.5)
[18] = at 50.0 µM (retest, dose inferred, filed as 5.0)

Measured: growth inhibition

CCCCOC(=O)CSSCC(=O)OCCCC
inactive: [1]; at 1.2 µM -20% | [1]; at 3.7 µM -9% | [1]; at 11.0 µM 28% | [2]; at 1.2 µM -7% | [2]; at 3.7 µM -2% | [2]; at 11.0 µM 13% | [3]; at 1.2 µM -17% | [3]; at 3.7 µM -5% | [3]; at 11.0 µM 45% | [4]; at 1.2 µM 16% | [4]; at 3.7 µM 10% | [4]; at 11.0 µM 45% | [5]; at 1.2 µM -11% | [5]; at 3.7 µM 2% | [5]; [17] 44% | [5]; at 11.0 µM 17% | [6]; at 1.2 µM -38% | [6]; at 3.7 µM -10% | [6]; [17] 48% | [6]; at 11.0 µM 7% | [7]; at 1.2 µM -11% | [7]; at 3.7 µM -13% | [7]; at 11.0 µM -3% | [8]; [17] 9% | [9]; at 1.2 µM 8% | [9]; at 3.7 µM 4% | [9]; at 11.0 µM 8% | [9]; at 33.0 µM 61% | [10]; [17] 32% | [11]; at 1.2 µM 14% | [11]; at 3.7 µM 14% | [11]; [17] 56% | [11]; at 11.0 µM 53% | [12]; at 1.2 µM -26% | [12]; at 3.7 µM 7% | [12]; at 11.0 µM 37% | [13]; at 1.2 µM -30% | [13]; at 3.7 µM -8% | [13]; at 11.0 µM 18% | [14]; [17] 40% | [15]; at 1.2 µM -2% | [15]; at 3.7 µM 15% | [15]; at 11.0 µM 40%
active: [1]; at 33.0 µM 83% | [1]; at 100.0 µM 97% | [2]; at 33.0 µM 81% | [2]; at 100.0 µM 97% | [3]; at 33.0 µM 89% | [3]; at 100.0 µM 97% | [4]; at 33.0 µM 83% | [4]; at 100.0 µM 99% | [5]; at 33.0 µM 76% | [5]; [18] 99% | [5]; at 50.0 µM 91% | [5]; at 100.0 µM 97% | [6]; at 33.0 µM 80% | [6]; [18] 99% | [6]; at 50.0 µM 91.9% | [6]; at 100.0 µM 98% | [7]; at 33.0 µM 71% | [7]; at 100.0 µM 97% | [8]; [18] 99% | [9]; at 100.0 µM 98% | [10]; [18] 99% | [11]; at 33.0 µM 88% | [11]; [18] 98% | [11]; at 100.0 µM 99% | [12]; at 33.0 µM 74% | [12]; at 100.0 µM 98% | [13]; at 33.0 µM 70% | [13]; at 100.0 µM 96% | [14]; [18] 99% | [14]; at 50.0 µM 90.2% | [15]; at 33.0 µM 84% | [15]; at 100.0 µM 98%

COc1cc([C@@H]2c3cc4c(cc3[C@@H](OC3OC5COC(C)OC5C(O)C3O)[C@H]3COC(=O)[C@H]23)OCO4)cc(OC)c1O (stereo partly specified)
active: [1]; at 100.0 µM 81% | [5]; at 100.0 µM 89%
inactive: [1]; at 1.2 µM 1% | [1]; at 3.7 µM 4% | [1]; at 11.0 µM 20% | [1]; at 33.0 µM 51% | [2]; at 1.2 µM -1% | [2]; at 3.7 µM -2% | [2]; at 11.0 µM -2% | [2]; at 33.0 µM -1% | [2]; at 100.0 µM -13% | [3]; at 1.2 µM -9% | [3]; at 3.7 µM -3% | [3]; at 11.0 µM 2% | [3]; at 33.0 µM 9% | [3]; at 100.0 µM 23% | [4]; at 1.2 µM -4% | [4]; at 3.7 µM -4% | [4]; at 11.0 µM -2% | [4]; at 33.0 µM 0% | [4]; at 100.0 µM 0% | [5]; at 1.2 µM 0% | [5]; at 3.7 µM 4% | [5]; at 11.0 µM 20% | [5]; at 33.0 µM 61% | [5]; at 50.0 µM 11.6% | [6]; at 1.2 µM -3% | [6]; at 3.7 µM 0% | [6]; at 11.0 µM 4% | [6]; at 33.0 µM 2% | [6]; at 50.0 µM 11.6% | [6]; at 100.0 µM 4% | [7]; at 1.2 µM -2% | [7]; at 3.7 µM -2% | [7]; at 11.0 µM 3% | [7]; at 33.0 µM 2% | [7]; at 100.0 µM 12% | [8]; at 50.0 µM 13.8% | [9]; at 1.2 µM -2% | [9]; at 3.7 µM -6% | [9]; at 11.0 µM -4% | [9]; at 33.0 µM -4% | [9]; at 100.0 µM -6% | [10]; at 50.0 µM 11.3% | [11]; at 1.2 µM -7% | [11]; at 3.7 µM -8% | [11]; at 11.0 µM 0% | [11]; at 33.0 µM -12% | [11]; at 50.0 µM 4.5% | [11]; at 100.0 µM -5% | [16]; at 1.2 µM -3% | [16]; at 3.7 µM -2% | [16]; at 11.0 µM -4% | [16]; at 33.0 µM -3% | [16]; at 100.0 µM 3% | [12]; at 1.2 µM -4% | [12]; at 3.7 µM -3% | [12]; at 11.0 µM -1% | [12]; at 33.0 µM 0% | [12]; at 100.0 µM 7% | [13]; at 1.2 µM -3% | [13]; at 3.7 µM -3% | [13]; at 11.0 µM 1% | [13]; at 33.0 µM 5% | [13]; at 100.0 µM 16% | [14]; at 50.0 µM 64.8% | [15]; at 1.2 µM -4% | [15]; at 3.7 µM -2% | [15]; at 11.0 µM -2% | [15]; at 33.0 µM 6% | [15]; at 100.0 µM 18%

Source: PubChem BioAssay (NCI)
